Results filed as inconclusive are left out. A number with no mark means an inactive call. Calls of active or inactive are those of the source. Calls come from the whole dose curve.
Biological target: 5-hydroxytryptamine receptor 2A (Homo sapiens) (UniProt P28223)
Assay: 5-hydroxytryptamine receptor 2A (HTR2A) small molecule antagonists, cell-based qHTS assay (AID 1963586); note: nearly all actives have a fitted effect of over 45% in size
Details: HTR2A-CHO cells, DOI-induced calcium flux, fluorescence; series mostly up to 61.5 µM; activity, negative = inhibition: at the top concentration
Text: National Center for Advancing Translational Sciences [NCATS]
Division of Preclinical Innovation [DPI]
U.S. Environmental Protection Agency [EPA]
National Institutes of Environmental Health Sciences [NIEHS]
National Toxicology Program [NTP]
U.S. Food and Drug Administration [FDA]
The HTR2A receptor is a subtype of the 5-HT2 receptor that belongs to the serotonin receptor family and is a G protein-coupled receptor (GPCR). The HTR2A-CHO cell line stably expressing human 5-hydroxytryptamine receptor 2A (HTR2A) can be used for screening antagonists of interactions between 5-HT2 and its ligands. The HTR2A-CHO calcium flux assay is a homogeneous fluorescence-based assay for detecting the intracellular calcium level using FDSS kinetic plate reader system.
Tox21 Assay Protocol Summary:
HTR2A-CHO cells were dispensed at 2000 cells/3uL/well in 1536-well black-clear bottom plates using a Multidrop Dispenser. After the assay plates were incubated at a 37 C/5% CO2 incubator for 18 h, 3 uL of Dye Loading Buffer was transferred to the assay plate by a Flying Reagent Dispenser. The assay plates were incubated at 37 C for 1h. For antagonist mode, 23 nL of compounds dissolved in DMSO, positive controls or DMSO only was transferred to the assay plate by a pin tool. After 5 min incubation at room temperature, 1.5 uL of 4-Iodo-2,5-dimethoxy-alpha-methylbenzeneethanamine hydrochloride (DOI) at 4nM was added to each well. The fluorescence intensity in the plates was measured using FDSS 7000EX kinetic plate reader for 3 min at 1 sec intervals.
% is set by controls: 0 for no effect and ±100 for the full control effect; potency is the fitted concentration of half-maximal effect.

Chain of 5-hydroxytryptamine receptor 2A (Homo sapiens) (P28223 whole entry, looked up): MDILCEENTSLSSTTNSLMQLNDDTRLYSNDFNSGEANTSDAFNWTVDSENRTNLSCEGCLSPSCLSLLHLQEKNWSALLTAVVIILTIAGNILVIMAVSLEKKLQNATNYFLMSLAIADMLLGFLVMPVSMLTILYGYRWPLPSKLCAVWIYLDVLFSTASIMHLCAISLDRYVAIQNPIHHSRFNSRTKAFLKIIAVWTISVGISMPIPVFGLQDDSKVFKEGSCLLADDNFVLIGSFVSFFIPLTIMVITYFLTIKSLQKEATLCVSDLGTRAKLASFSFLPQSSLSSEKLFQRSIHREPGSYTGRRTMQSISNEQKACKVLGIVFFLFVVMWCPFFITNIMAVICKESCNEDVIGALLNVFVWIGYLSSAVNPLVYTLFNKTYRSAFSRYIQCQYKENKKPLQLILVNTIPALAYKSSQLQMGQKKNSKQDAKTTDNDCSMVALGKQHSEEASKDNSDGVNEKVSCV

Row | Structure (SMILES) | activity, negative = inhibition | Potency
1 | O=P(O)(O)Oc1ccccc1 | -1.3% | –
2 | C=CC(C)(CCC=C(C)C)OC(=O)c1ccccc1 (stereo not given) | -2% | –
3 | Nc1ncnc(Nc2ccccc2)n1 | -13.5% [at 28.5 µM] | –
4 | BrC/C=C/CBr | -12.9% [at 12.7 µM] | –
5 | CS(=O)(=O)c1ccc(-c2cn3ccccc3n2)cc1 | 21.3% [at 28.5 µM] | –
6 | CC(C)C(=O)OC/C=C/c1ccccc1 | 2.02% | –
7 | Cc1ccnc2ccccc12 | 11% | –
8 | COC(=O)NN | 17.2% | –
9 | Cc1cc(O)ccc1N | 5.89% | –
10 | O=C1NCN(c2ccccc2)C12CCN(CCCC(c1ccc(F)cc1)c1ccc(F)cc1)CC2 | – | 51.6 nM (active)
11 | Cc1[nH]c(=O)c(C#N)cc1-c1ccc2nccn2c1 | 17.7% [at 28.5 µM] | –
12 | CCC1(CO)COCOC1 | 7.08% | –
13 | CC(=O)[C@H]1CC[C@H]2[C@@H]3C=CC4=CC(=O)CC[C@@]4(C)[C@@H]3CC[C@]12C | -1.67% [at 28.5 µM] | –
14 | O=C(O)c1ccc(Cl)cc1Cl | 4.03% | –
15 | C=C1C[C@@]23CC[C@H]4[C@@](C)(CCC[C@@]4(C)C(=O)O[C@@H]4O[C@H](CO)[C@@H](O)[C@H](O)[C@H]4O)[C@@H]2CC[C@]1(O[C@@H]1O[C@H](CO)[C@@H](O)[C@H](O[C@@H]2O[C@H](CO)[C@@H](O)[C@H](O)[C@H]2O)[C@H]1O[C@@H]1O[C@H](CO)[C@@H](O)[C@H](O)[C@H]1O)C3 | -6.86% | –
16 | COc1ccc(OC)c(N=Nc2c(O)ccc3ccccc23)c1 | -2.64% | –
17 | CC(C)(C)N(CCO)CCO | 28.9% | –
18 | CC=C(Cl)Cl | 5.93% | –
19 | O=S(=O)(O)c1ccc(Cl)cc1 | 0.151% | –
20 | O=C(O)Cc1sc(-c2ccccc2)nc1-c1ccc(Cl)cc1 | -26.7% [at 28.5 µM] | –

Row | Structure (SMILES) | activity, negative = inhibition | Potency
21 | COc1c(Br)cc(Br)c(C)c1Br | -22.6% | –
22 | CCCCCCCCCCCCc1ccc(O)cc1 | 12.3% | –
23 | CCCCCCCCCCCCC | -11% | –
24 | COC(=O)c1cc(C(=O)OC)cc(S(=O)(=O)O)c1 | 63.7% | –
25 | COc1cc2c(cc1OC)CN(C(=O)[C@H](C)N[C@@H](CCc1ccccc1)C(=O)O)[C@H](C(=O)O)C2 | -9.25% [at 28.5 µM] | –
26 | CC(=O)OC(C)(C)C | -7.57% | –
27 | CN1CC(=O)NC1=N | 1.84% [at 28.5 µM] | –
28 | CO[Si](CCCNc1ccccc1)(OC)OC | 10.2% | –
29 | Cc1cccc(C)c1C | -6.26% | –
30 | CC(=O)SC[C@@H](Cc1ccccc1)C(=O)NCC(=O)OCc1ccccc1 | -25.7% [at 28.5 µM] | –
31 | CCc1nn(C2CCCCC2)c2cc(C3(C#N)CCC(C(=O)O)CC3)ccc12 (stereo not given) | -14.9% | –
32 | C[N+]1(C)CCCC(OC(=O)C(O)(c2ccccc2)c2ccccc2)C1 (stereo not given) | -2.17% [at 28.5 µM] | –
33 | CC(=O)N/N=C/c1ccc([N+](=O)[O-])o1 | 0.509% [at 28.5 µM] | –
34 | CCCCOCCOC(=O)COc1cc(Cl)c(Cl)cc1Cl | – | 9420 nM (active)
35 | CC(=O)O[C@@H]1CC2CCC1(C)C2(C)C (stereo not given in full) | 6% | –
36 | Nc1ccc2cc(S(=O)(=O)O)cc(O)c2c1 | 29.6% | –
37 | COc1cc2c(cc1OC)C(=O)CC2 | 2.38% [at 28.5 µM] | –
38 | ONc1ccccc1 | -13.9% | –
39 | CN1CCN(C2=Nc3ccccc3Sc3ccc(Cl)cc32)CC1 | – | 81.8 nM (active)
40 | OCCCc1cccnc1 | 3.68% | –

From PubChem BioAssay (Tox21)
